Experimental data reported in PubChem BioAssay (NCATS).
“And” between values parts separate entries of the source, which are not always exact repeats. Identical values can stand only once. Records with an inconclusive call do not appear. The source made the active and inactive calls. The call rests on the fitted dose curve; in most records, active means well fitted curve in the direction sought with a large enough effect; inconclusive means small, poorly fitted or top-dose-only effect, or another doubt; inactive means no such curve, though single readings can be large; an effect the other way counts as inactive or inconclusive.

Legend:
[1] = qHTS of pediatric cancer cell lines to identify multiple opportunities for drug repurposing: Primary screen for NB1643 cells (AID 1347099); further: nearly all actives have a fitted effect of over 50% in size; further: potency means the concentration at half of the fitted maximal effect
How it was run: (§1)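 Phenotypic viability qHTS, 48 h compound exposure, CellTiter-Glo luminescence read-out; multi-concentration dosing so that potency and efficacy derive directly from the primary screen's curves.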

[2] = qHTS of pediatric cancer cell lines to identify multiple opportunities for drug repurposing: Primary screen for Rh18 cells (AID 1347102); further: nearly all actives have a fitted effect of over 65% in size; further: potency means the concentration at half of the fitted maximal effect
How it was run: (§2)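 Cells (500-1,000/well) rested 5 h, then received compounds for 48 h; metabolically active cells were measured by CellTiter-Glo luminescence. Final concentrations spanned up to 46 µM (MIPE, 11-point) or 0.59 nM-46 µM (NPC, 8-point) in primary screens, 11-point in follow-ups.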

[3] = qHTS of pediatric cancer cell lines to identify multiple opportunities for drug repurposing: Primary screen for MG 63 (6-TG R) cells (AID 1347105); further: nearly all actives have a fitted effect of over 50% in size; further: potency means the concentration at half of the fitted maximal effect
How it was run: as §1

[4] = qHTS of pediatric cancer cell lines to identify multiple opportunities for drug repurposing: Primary screen for control Hh wild type fibroblast cells (AID 1347106);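 further: series mostly up to about 46 µM; a drop in luminescence marks cytotoxicity and a rise apparent proliferation; nearly all actives have a fitted effect of over 55% in size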
How it was run: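 Cells (500-1,000/well) in growth media were settled 5 h at 37 degrees C, then given compounds for 48 h. Viability was read as CellTiter-Glo luminescence. Primary runs used MIPE at 11 points (0.78 nM-46 µM) and NPC at 8 points (0.59 nM-46 µM); follow-ups used 11 points.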

[5] = qHTS of pediatric cancer cell lines to identify multiple opportunities for drug repurposing: Primary screen for Rh30 cells (AID 1347107); further: nearly all actives have a fitted effect of over 75% in size; further: potency means the concentration at half of the fitted maximal effect
How it was run: as §2

[6] = qHTS of pediatric cancer cell lines to identify multiple opportunities for drug repurposing: Primary screen for RD cells (AID 1347104); further: nearly all actives have a fitted effect of over 55% in size; further: potency means the concentration at half of the fitted maximal effect
How it was run: as §1

[7] = qHTS of pediatric cancer cell lines to identify multiple opportunities for drug repurposing: Primary screen for Rh41 cells (AID 1347108); further: nearly all actives have a fitted effect of over 70% in size; further: potency means the concentration at half of the fitted maximal effect
How it was run: as §1

[8] = qHTS of pediatric cancer cell lines to identify multiple opportunities for drug repurposing: Primary screen for LAN-5 cells (AID 1347100); further: potency means the concentration at half of the fitted maximal effect
How it was run: as §2

[9] = qHTS of pediatric cancer cell lines to identify multiple opportunities for drug repurposing: Primary screen for OHS-50 cells (AID 1347103); further: nearly all actives have a fitted effect of over 40% in size; further: potency means the concentration at half of the fitted maximal effect
How it was run: as §2

[10] = qHTS of pediatric cancer cell lines to identify multiple opportunities for drug repurposing: Primary screen for BT-12 cells (AID 1347101); further: nearly all actives have a fitted effect of over 25% in size; further: potency means the concentration at half of the fitted maximal effect
How it was run: as §2

[11] = qHTS of pediatric cancer cell lines to identify multiple opportunities for drug repurposing: Confirmatory screen for NB1643 cells (AID 1347109); further: nearly all actives have a fitted effect of over 45% in size; further: potency means the concentration at half of the fitted maximal effect
How it was run: as §2

[12] = qHTS of pediatric cancer cell lines to identify multiple opportunities for drug repurposing: Confirmatory screen for A673 cells (AID 1347110);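 further: cells exposed to compound for 48 h before the viability read; nearly all actives have a fitted effect of over 65% in size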
How it was run: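 Forty-eight-hour viability assay. Follow-up compounds ran at 11-point dilutions; positive control bortezomib at 2.3 uM final, neutral control DMSO.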

[13] = qHTS of pediatric cancer cell lines to identify multiple opportunities for drug repurposing: Confirmatory screen for BT-12 cells (AID 1347112); further: nearly all actives have a fitted effect of over 55% in size
How it was run: as §2

[14] = qHTS of pediatric cancer cell lines to identify multiple opportunities for drug repurposing: Confirmatory screen for LAN-5 cells (AID 1347113); further: nearly all actives have a fitted effect of over 65% in size
How it was run: as §2

[15] = qHTS of pediatric cancer cell lines to identify multiple opportunities for drug repurposing: Confirmatory screen for NB-EBc1 cells (AID 1347115);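 further: cells exposed to compound for 48 h before the viability read; nearly all actives have a fitted effect of over 45% in size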; further: potency means the concentration at half of the fitted maximal effect
How it was run: as §2

[16] = qHTS of pediatric cancer cell lines to identify multiple opportunities for drug repurposing: Confirmatory screen for BT-37 cells (AID 1347117); further: nearly all actives have a fitted effect of over 55% in size
How it was run: as §2

[17] = qHTS of pediatric cancer cell lines to identify multiple opportunities for drug repurposing: Confirmatory screen for SK-N-MC cells (AID 1347111);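 further: potency means the concentration at half of the fitted maximal effect; cells exposed to compound for 48 h before the readout; nearly all actives have a fitted effect of over 70% in size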
How it was run: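 Seed 500-1,000 cells/well; rest 5 h at 37 degrees C. Pin-transfer compounds, 11-point titration. Incubate 48 h. Add CellTiter-Glo, 15 min RT, read luminescence.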

[18] = qHTS of pediatric cancer cell lines to identify multiple opportunities for drug repurposing: Confirmatory screen for SJ-GBM2 cells (AID 1347116); further: nearly all actives have a fitted effect of over 60% in size
How it was run: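 Viability measured as metabolically active cells via CellTiter-Glo luminescence following 48 hours of compound exposure, 11-point dilutions in confirmatory testing. 500-1,000 cells/well plated 5 hours before dosing; controls were DMSO and 2.3 µM bortezomib.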

[19] = qHTS of pediatric cancer cell lines to identify multiple opportunities for drug repurposing: Confirmatory screen for TC32 cells (AID 1347118);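 further: potency means the concentration at half of the fitted maximal effect; cells exposed to compound for 48 h before the read; nearly all actives have a fitted effect of over 65% in size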
How it was run: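 TC32 cells, 500-1,000/well in growth medium, compound-treated 48 h at 37 °C; viability from CellTiter-Glo luminescence. Primary screen: MIPE 11-point (0.78 nM–46 µM final), NPC 8-point (0.59 nM–46 µM final); confirmatory at 11-point dilutions.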

Measured: Potency

COc1ccc(Cc2nccc3cc(OC)c(OC)cc23)cc1OC
inactive: [1] | [2] | [3] | [4] | [5]

N#CC(C#N)=Cc1ccc(O)c(O)c1
inactive: [1] | [2] | [6] | [3] | [4] | [5] | [7]

COC[C@H]1OC(=O)c2coc3c2[C@@]1(C)C1=C(C3=O)C2CCC(=O)[C@@]2(C)C[C@H]1OC(C)=O (stereo partly drawn)
active: [1] 11.8 µM | [8] 11.8 µM | [2] 20.9 µM | [9] 4.32 µM | [6] 18.7 µM | [3] 9.35 µM | [7] 18.7 µM

Clc1ccc(CCC(Cn2ccnc2)Sc2c(Cl)cccc2Cl)cc1 (stereo not drawn)
inactive: [2] | [3] | [4] | [5] | [7]
active: [8] 20.9 µM | [9] 27.6 µM | [6] 37.2 µM

Oc1ccc(Cl)cc1Cc1ccccc1
active: [9] 25.6 µM
inactive: [1] | [10] | [2] | [4] | [5] | [7]

COC[C@@H](NC(C)=O)C(=O)NCc1ccccc1
not listed: [1] | [17] | [18] | [19]
inactive: all other assays above

Cn1cc(C2=C(c3cn(C4CCN(Cc5ccccn5)CC4)c4ccccc34)C(=O)NC2=O)c2ccccc21
inactive: [1] | [10] | [2] | [6] | [4] | [5] | [7] | [13]

Cc1cccc(C)c1NC1=NCCCS1
inactive: [8] | [10] | [2] | [9] | [6] | [3] | [4] | [5] | [7]

Cn1c(CCCC(=O)O)nc2cc(N(CCCl)CCCl)ccc21
active: [1] 18.7 µM | [9] 24.6 µM and 24.3 µM | [11] 16.5 µM | [17] 3.69 µM | [15] 13.1 µM | [19] 4.65 µM
not listed: [8] | [12] | [16]
inactive: all other assays above

CC(C)(C)CC(C)(C)c1ccc(O)cc1
active: [9] 25.2 µM and 15.5 µM
inactive: [1] | [2] | [6] | [4] | [5] | [7]

CCC(COC(=O)c1cc(OC)c(OC)c(OC)c1)(c1ccccc1)N(C)C (stereo not drawn)
inactive: [1] | [2] | [6] | [3] | [4] | [5] | [7]

CCOC(=O)C1(c2ccccc2)CCN(CCC(C#N)(c2ccccc2)c2ccccc2)CC1
inactive: [4]
active: [9] 12.3 µM

CC(O)(CS(=O)(=O)c1ccc(F)cc1)C(=O)Nc1ccc(C#N)c(C(F)(F)F)c1 (stereo not drawn)
active: [1] 3.32 µM | [6] 5.9 µM | [3] 3.72 µM | [5] 3.72 µM | [7] 3.72 µM
inactive: [2]

COc1ccc2c(c1OC)CN1CCc3cc4c(cc3C1C2)OCO4 (stereo not drawn)
inactive: [1] | [2] | [6] | [3] | [4] | [5] | [7]
active: [10] 15.5 µM | [9] 17.4 µM
